Inhibition data for 17 molecules are collected here from ChEMBL document CHEMBL1961873, “Compounds: GSK PKIS; Assays: Nanosyn kinase panel” (2012).

The target in test [1] is Serine/threonine-protein kinase 26 (Homo sapiens) (UniProt Q9P289). Conditions: at 1 µM.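 Further: mean inhibition of MST4 kinase activity, reported from the GSK PKIS inhibitor-set screening panel.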
Test [2] addresses Serine/threonine-protein kinase PAK 1 (Homo sapiens) (UniProt Q13153). Conditions: at 0.1 µM.
For test [3] the target is unchanged. Conditions: at 1 µM.
In test [4] the target is Serine/threonine-protein kinase PAK 2 (Homo sapiens) (UniProt Q13177). Conditions: at 0.1 µM.
Serine/threonine-protein kinase PAK 2 (Homo sapiens), sequence (Q13177 whole entry): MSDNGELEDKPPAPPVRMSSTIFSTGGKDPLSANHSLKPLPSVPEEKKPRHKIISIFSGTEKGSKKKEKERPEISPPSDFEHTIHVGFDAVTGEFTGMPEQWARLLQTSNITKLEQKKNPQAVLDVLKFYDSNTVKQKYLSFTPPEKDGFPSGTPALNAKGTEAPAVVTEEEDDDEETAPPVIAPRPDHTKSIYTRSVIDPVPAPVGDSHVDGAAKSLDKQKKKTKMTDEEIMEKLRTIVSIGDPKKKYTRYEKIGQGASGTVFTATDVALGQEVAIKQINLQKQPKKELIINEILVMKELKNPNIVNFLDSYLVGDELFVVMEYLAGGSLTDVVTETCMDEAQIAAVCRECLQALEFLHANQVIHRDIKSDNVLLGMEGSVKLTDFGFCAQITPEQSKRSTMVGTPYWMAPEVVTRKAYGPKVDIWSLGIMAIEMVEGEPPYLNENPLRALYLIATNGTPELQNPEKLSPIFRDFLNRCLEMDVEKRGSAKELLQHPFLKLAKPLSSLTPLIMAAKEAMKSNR
Test [5] shares this target. As to conditions: at 1 µM.
In test [6] the target is Serine/threonine-protein kinase PAK 3 (Homo sapiens) (UniProt O75914). Conditions: at 0.1 µM.
Serine/threonine-protein kinase PAK 3 (Homo sapiens), sequence (O75914 whole entry, looked up): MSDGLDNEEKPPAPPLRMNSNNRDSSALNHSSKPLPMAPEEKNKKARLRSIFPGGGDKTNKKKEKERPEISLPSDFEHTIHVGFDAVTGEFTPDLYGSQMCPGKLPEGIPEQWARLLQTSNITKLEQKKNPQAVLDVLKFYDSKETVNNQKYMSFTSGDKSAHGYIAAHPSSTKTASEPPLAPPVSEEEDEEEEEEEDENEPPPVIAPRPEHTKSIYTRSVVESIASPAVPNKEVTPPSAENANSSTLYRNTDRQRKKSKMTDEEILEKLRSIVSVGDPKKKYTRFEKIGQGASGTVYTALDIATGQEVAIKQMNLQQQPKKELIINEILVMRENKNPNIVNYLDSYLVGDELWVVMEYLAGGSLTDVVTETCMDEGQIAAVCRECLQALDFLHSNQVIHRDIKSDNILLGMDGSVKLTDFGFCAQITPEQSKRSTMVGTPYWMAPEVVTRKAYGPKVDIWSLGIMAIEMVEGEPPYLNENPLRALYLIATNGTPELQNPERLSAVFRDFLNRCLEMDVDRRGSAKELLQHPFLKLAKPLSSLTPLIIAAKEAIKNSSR
Test [7] has the same target. Conditions: at 1 µM.
Test [8] addresses Serine/threonine-protein kinase PAK 5 (Homo sapiens) (UniProt Q9P286). As to conditions: at 0.1 µM.
For test [9] the target is unchanged. As to conditions: at 1 µM.
In test [10] the target is Serine/threonine-protein kinase PAK 6 (Homo sapiens) (UniProt Q9NQU5). As to conditions: at 0.1 µM.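 Further: mean PAK6 inhibition reported from the GSK PKIS screen.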
Serine/threonine-protein kinase PAK 6 (Homo sapiens), sequence (Q9NQU5 whole entry, looked up): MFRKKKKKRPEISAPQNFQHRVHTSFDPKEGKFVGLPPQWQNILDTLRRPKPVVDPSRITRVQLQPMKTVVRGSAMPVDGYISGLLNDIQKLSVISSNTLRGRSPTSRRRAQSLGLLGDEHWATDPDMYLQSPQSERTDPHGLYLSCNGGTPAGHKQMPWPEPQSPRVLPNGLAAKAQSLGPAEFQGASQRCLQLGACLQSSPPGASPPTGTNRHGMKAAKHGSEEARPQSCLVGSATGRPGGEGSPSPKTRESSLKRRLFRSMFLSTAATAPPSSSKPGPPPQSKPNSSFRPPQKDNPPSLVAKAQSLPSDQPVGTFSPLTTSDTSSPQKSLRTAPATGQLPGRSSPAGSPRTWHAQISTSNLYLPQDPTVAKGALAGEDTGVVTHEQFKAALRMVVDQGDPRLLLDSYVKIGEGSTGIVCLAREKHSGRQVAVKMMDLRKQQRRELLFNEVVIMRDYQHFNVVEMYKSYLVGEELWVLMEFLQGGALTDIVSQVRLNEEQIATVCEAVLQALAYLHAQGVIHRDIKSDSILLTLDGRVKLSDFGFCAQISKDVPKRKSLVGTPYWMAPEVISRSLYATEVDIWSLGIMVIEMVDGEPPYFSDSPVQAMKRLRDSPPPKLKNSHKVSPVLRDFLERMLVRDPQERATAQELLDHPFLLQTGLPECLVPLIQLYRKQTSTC

The structures appear in SMILES notation.

Serine/threonine-protein kinase PAK 5 (Homo sapiens), sequence (Q9P286 whole entry, looked up): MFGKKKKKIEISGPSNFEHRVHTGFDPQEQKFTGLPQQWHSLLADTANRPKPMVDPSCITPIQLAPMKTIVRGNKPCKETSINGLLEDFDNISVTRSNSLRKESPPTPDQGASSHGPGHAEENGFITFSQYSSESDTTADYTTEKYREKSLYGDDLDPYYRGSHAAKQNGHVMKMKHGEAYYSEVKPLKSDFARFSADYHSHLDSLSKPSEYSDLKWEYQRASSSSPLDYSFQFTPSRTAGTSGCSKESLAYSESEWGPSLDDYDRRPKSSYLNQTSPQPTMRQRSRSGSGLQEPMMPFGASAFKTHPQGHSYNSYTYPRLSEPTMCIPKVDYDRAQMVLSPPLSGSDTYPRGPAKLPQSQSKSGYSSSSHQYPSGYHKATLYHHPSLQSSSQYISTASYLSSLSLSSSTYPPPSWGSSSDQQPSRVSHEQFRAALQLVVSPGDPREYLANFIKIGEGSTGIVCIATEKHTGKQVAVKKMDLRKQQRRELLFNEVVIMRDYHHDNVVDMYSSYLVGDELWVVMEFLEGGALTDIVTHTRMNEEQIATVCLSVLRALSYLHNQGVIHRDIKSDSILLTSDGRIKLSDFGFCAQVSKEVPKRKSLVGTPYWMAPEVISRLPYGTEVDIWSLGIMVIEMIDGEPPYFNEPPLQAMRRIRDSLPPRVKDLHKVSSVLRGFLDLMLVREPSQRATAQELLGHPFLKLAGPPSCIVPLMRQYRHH
Serine/threonine-protein kinase PAK 1 (Homo sapiens), sequence (Q13153 whole entry): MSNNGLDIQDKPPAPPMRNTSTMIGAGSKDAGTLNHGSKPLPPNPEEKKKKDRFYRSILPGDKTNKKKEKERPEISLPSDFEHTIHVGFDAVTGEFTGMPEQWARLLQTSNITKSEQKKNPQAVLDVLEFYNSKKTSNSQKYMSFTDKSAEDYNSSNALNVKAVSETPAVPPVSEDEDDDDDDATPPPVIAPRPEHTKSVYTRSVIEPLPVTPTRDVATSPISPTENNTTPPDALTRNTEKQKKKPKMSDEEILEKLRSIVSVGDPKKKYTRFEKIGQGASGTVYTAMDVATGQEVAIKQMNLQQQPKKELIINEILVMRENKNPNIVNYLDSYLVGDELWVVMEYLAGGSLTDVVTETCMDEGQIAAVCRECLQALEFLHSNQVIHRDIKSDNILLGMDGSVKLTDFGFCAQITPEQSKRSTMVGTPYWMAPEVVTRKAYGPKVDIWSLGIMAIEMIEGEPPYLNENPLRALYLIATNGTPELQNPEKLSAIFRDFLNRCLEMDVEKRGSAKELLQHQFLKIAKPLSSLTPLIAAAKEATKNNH
Serine/threonine-protein kinase 26 (Homo sapiens), sequence (Q9P289 2-416 limits assumed): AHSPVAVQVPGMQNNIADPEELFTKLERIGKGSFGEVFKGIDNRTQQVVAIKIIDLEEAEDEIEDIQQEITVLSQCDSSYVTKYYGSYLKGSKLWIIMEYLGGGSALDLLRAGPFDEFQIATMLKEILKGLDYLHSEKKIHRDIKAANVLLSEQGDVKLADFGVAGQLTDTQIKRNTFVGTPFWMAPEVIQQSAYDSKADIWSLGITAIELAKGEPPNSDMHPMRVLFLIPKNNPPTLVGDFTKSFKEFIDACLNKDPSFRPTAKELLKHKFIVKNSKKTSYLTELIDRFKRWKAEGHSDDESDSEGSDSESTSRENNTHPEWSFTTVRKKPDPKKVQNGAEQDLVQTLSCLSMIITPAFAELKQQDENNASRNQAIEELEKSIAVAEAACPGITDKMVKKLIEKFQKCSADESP

By inhibition is commonly meant the change of the read-out against control, counted positive when it falls. Turning to `COc1cc(Nc2ncc(-c3ccccc3)o2)cc(OC)c1OC`, the inhibition is -4.83% in test [1]; -0.3% in test [2]; -0.52% in [3]; -1.31% in test [4]; -0.61% in [5]; -1.91% in [6]. Moreover, the inhibition was -0.07% in test [7], -0.92% in test [8], 7.2% in [9] and -5.44% in test [10].

As for `COc1ccc(-c2ccc3c(NC(=O)C4CC4)n[nH]c3n2)cc1`, the inhibition in test [1] is 1.05%; in test [2], 2.82%; in test [3], 2.7%; in test [4] it was -1.11%; in [5] it was -0.84%; in test [6] it was 3.36%. For the same molecule, the inhibition is 3.17% in test [7], -5.83% in [8], -4.91% in test [9] and 2.86% in test [10].

On to `Clc1ccc(CNc2nccc(-c3cnn4ncccc34)n2)cc1`, for which the inhibition is 1.18% in test [1]; -2.27% in test [2]; -0.13% in [3]; 0.78% in test [4]; 0.67% in test [5]; -0.26% in [6]. Also, the inhibition in test [7] was found to be 0.29%; in test [8] it was 8.39%; in [9], 2.06%.

For `COc1cc(N2CCN(C(C)C)CC2)ccc1Nc1nc(Nc2ccc(F)cc2C(=O)NC[C@@H](O)CO)c2cc[nH]c2n1`, the inhibition in test [1] was -2.64%; in [2], 4.77%; in test [3] it was 11.8%; in test [4], 1.33%; in test [5], 1.54%; in test [6], 4.85%. Besides, the inhibition in test [7] was 6.19%; in test [8] it was 2.5%; in test [9], -2.48%; in [10] it was 5.3%.

For `O=C(Nc1n[nH]c2cc(-c3ccccc3)ccc12)C1CC1`, the inhibition was -4.03% in [1]; 7.59% in [2]; 7.76% in test [3]; 1.44% in [4]; 2.41% in [5]; 5.22% in test [6]. For the same molecule, the inhibition in test [7] is 6.01%; in test [8], 0.11%; in [9] it was -0.04%; in [10], 5.51%.

Turning to `COc1cc2ncn(-c3cc(OCc4cccs4)c(C(N)=O)s3)c2cc1OC`, the inhibition in [1] was found to be 0.69%; in test [2], 5.82%; in [3], 5.75%; in [4] it was 0.62%; in test [5], 0.03%; in test [6], 2%. The inhibition in test [7] came to 4.56%; in [8] it was 8.19%; in test [9], 8.5%; in test [10] it was 6.2%.

`COc1cc(Nc2ncc3c(C)nc(-c4cccc(Oc5ccccc5)c4)n3n2)cc(OC)c1OC`: the inhibition in [1] is -2.15%; in test [2] it was 4.4%; in test [3], 3.74%; in test [4], 1.49%; in test [5], 1.12%; in test [6] it was 2.09%. For the same molecule, the inhibition in test [7] was 4.11%; in [8], 1.86%; in test [9], 4.51%; in test [10], -2.06%.

In the case of `NC(=O)Cc1ccccc1Oc1nccc(-c2c(-c3ccc(F)cc3)ncn2C2CCNCC2)n1`, the inhibition in [1] is -1.77%; in test [2], 4.71%; in [3], 7.55%; in [4], 1.39%; in [5] it was 1.36%; in [6], 0.09%. Moreover, the inhibition was 3.36% in test [7], -1.8% in test [8], -2.81% in test [9] and 1.97% in test [10].

As for `COc1cccc(-n2cnc3c(N/N=C/c4ccncc4)ncnc32)c1`, the inhibition in [1] was -2.88%; in test [2] it was 2.37%; in [3], 1.58%; in [4] it was -1.03%; in test [5] it was -0.99%; in test [6], -1.14%. In addition, the inhibition in [7] amounted to 0.31%; in [8], 6.09%; in [9], 10.8%; in test [10] it was 5.99%.

For the molecule `Cc1ccc(C(=O)NC2CCC2)cc1-c1ccc(C(=O)NCC2CC2)cc1`, the inhibition in test [1] was -4.44%; in test [2], 6.1%; in test [3] it was 8.35%; in test [4] it was 2.22%; in test [5], 2.3%; in test [6], 3.41%. The inhibition is 3.03% in test [7], -0.72% in test [8], -2.79% in [9] and 3.05% in test [10].

Consider `NC(=O)c1cc(-c2ccc(F)cc2)cc(-c2ccncc2)c1N`, for which the inhibition in test [1] was -1.28%; in [2], 5.31%; in [3], 6.13%; in test [4], 0.6%; in test [5], 1.36%; in [6], 4.12%. For the same molecule, the inhibition is 4.25% in test [7], -1.26% in test [8], 1.21% in test [9] and -6.76% in test [10].

Turning to `C#Cc1cccc(Nc2ncnc3ccc(OCCCCNCCS(C)(=O)=O)cc23)c1`, the inhibition in test [1] is -0.45%; in [2], 9.27%; in [3], 7.48%; in [4] it was 2.71%; in test [5], 1.48%; in [6], 4.58%. For the same molecule, the inhibition in test [7] is 5.67%; in test [8], 2.62%; in [9] it was 4.31%; in test [10] it was -6.04%.

As for `CNC(=O)c1cncc(/C=C/c2c(C)cccc2C)c1`, the inhibition in test [1] is 2.22%; in [2], 0.04%; in [3] it was 3.72%; in test [4], 1.52%; in [5] it was -0.05%; in test [6] it was -0.14%. Besides, the figures for the inhibition in test [7], in test [8] and in [9] were 0.85%, 7.14% and 2.41%, respectively.

`COc1ccc2cc(-c3c(-c4ccncc4)nc(-c4ccc(S(C)(=O)=O)cc4C)n3C)ccc2c1`: the inhibition in test [1] was determined as 2.09%; in test [2] it was 9.36%; in test [3], 10%; in test [4], 2.04%; in [5], 2.16%; in [6] it was 5.62%. Besides, the values for the inhibition in [7], in [8] and in test [9] were 4.99%, -1.89% and 3.62%, respectively.

On to `N#Cc1ccc(Oc2nccc(-c3c(-c4ccc(F)cc4)ncn3C3CCNCC3)n2)cc1`, for which the inhibition in test [1] was -2.91%; in [2] it was 7.47%; in test [3] it was 7.87%; in test [4], 1.65%; in test [5], 2.68%; in test [6] it was 4.55%. In addition, the inhibition in test [7] was 4.04%; in [8], 2.41%; in test [9], 0.4%; in test [10], -4.78%.

Take `CS(=O)(=O)CCNCc1cc(-c2cc3c(Nc4ccc(OCc5cccc(F)c5)c(Cl)c4)ncnc3s2)cs1`: the inhibition is -1.71% in [1]; 10.9% in test [2]; 9.09% in test [3]; 2.13% in [4]; 3.83% in test [5]; 4.86% in [6]. For the same molecule, the inhibition in test [7] is 7.41%; in [8], 5.61%; in [9], 3.34%; in [10], -6.6%.

`COc1cc2ncn(-c3cc(OCc4ccccc4C(F)(F)F)c(C(C)=O)s3)c2cc1OC`: the inhibition in [1] was -1.77%; in [2], 5.43%; in [3], 4.68%; in [4], 0.85%; in test [5], 1.29%; in test [6], 4.94%. For the same molecule, the inhibition in test [7] is 2.41%; in [8], -1.43%; in [9], 0.17%; in test [10] it was -1.14%.
